As a reminder, the residual activity is the signal under treatment as a percentage of the control signal.

Drawing on ChEMBL document CHEMBL2218924, “A broad activity screen in support of a chemogenomic map for kinase signalling research and drug discovery” (Biochem J, 2013), this text covers residual activity for eight compounds.

The target of assay [1] is Glycogen synthase kinase-3 alpha (Homo sapiens) (UniProt P49840). As to conditions: at 1 µM.
For assay [2] the target is unchanged. The note with it: at 10 µM.
Assay [3] concerns the target Glycogen synthase kinase-3 beta (Homo sapiens) (UniProt P49841). The note with it: at 1 µM.
For assay [4] the target is unchanged. As to conditions: at 10 µM.
Assay [5] has as its target T1, Serine/threonine-protein kinase haspin (Homo sapiens) (UniProt Q8TF76).
T1 sequence (whole entry): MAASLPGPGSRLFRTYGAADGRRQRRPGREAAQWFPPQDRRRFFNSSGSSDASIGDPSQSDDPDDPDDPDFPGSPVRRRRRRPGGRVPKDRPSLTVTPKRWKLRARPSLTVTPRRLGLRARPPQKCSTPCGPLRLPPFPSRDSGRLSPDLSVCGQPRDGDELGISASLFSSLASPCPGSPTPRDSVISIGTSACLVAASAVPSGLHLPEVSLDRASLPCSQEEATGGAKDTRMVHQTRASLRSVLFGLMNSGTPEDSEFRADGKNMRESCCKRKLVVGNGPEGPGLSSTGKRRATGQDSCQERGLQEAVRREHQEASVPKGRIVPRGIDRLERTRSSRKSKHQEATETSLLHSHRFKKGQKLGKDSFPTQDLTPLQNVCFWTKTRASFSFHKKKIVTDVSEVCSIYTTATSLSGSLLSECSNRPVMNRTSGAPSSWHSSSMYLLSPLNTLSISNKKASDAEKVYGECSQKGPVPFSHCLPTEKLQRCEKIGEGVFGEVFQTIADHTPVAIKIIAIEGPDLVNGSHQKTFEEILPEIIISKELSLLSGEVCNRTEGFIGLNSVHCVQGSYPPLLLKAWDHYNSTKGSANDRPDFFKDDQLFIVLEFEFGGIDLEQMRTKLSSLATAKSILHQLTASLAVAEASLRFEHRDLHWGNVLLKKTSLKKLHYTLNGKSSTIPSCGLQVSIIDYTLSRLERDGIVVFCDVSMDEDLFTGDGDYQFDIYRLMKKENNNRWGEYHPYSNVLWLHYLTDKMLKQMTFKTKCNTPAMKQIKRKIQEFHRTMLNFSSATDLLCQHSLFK
As to conditions: at 10 µM.

Assay [6] concerns the target Tyrosine-protein kinase HCK (Homo sapiens) (UniProt P08631). As to conditions: at 10 µM.
Assay [7] addresses Insulin-like growth factor 1 receptor (Homo sapiens) (UniProt P08069). As to conditions: at 1 µM.
The target in assay [8] is G protein-coupled receptor kinase 6 (Homo sapiens) (UniProt P43250). The note with it: at 10 µM.
In assay [9] the target is T2, Rhodopsin kinase GRK7 (Homo sapiens) (UniProt Q8WTQ7).
T2 sequence (whole entry): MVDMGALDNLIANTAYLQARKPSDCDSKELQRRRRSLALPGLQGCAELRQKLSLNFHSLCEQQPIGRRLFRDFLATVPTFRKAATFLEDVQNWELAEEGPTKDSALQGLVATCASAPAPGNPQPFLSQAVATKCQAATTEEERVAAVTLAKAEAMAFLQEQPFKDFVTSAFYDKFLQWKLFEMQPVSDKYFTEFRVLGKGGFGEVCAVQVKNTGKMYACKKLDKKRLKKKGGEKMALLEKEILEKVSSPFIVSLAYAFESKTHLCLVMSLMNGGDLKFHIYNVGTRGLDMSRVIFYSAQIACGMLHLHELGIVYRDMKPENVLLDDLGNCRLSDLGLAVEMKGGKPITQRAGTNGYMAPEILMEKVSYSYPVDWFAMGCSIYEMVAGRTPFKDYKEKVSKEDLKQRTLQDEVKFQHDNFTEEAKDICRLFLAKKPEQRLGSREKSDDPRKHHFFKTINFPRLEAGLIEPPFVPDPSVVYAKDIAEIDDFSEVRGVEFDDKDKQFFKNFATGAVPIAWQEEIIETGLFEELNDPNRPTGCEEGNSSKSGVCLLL
The note with it: at 1 µM.

The target of assay [10] is T2, Rhodopsin kinase GRK7 (Homo sapiens). The note with it: at 10 µM.
Assay [11] deals with Homeodomain-interacting protein kinase 1 (Homo sapiens) (UniProt Q86Z02). As to conditions: at 1 µM.
The target is the same in assay [12]. As to conditions: at 10 µM.
In assay [13] the target is Homeodomain-interacting protein kinase 2 (Homo sapiens) (UniProt Q9H2X6). The note with it: at 1 µM.
The target of assay [14] is Homeodomain-interacting protein kinase 3 (Homo sapiens) (UniProt Q9H422). The note with it: at 1 µM.
Assay [15] shares this target. The note with it: at 10 µM.
Assay [16] addresses T1, Serine/threonine-protein kinase haspin (Homo sapiens). As to conditions: at 1 µM.
Assay [17] deals with Tyrosine-protein kinase HCK (Homo sapiens) (UniProt P08631). The note with it: at 1 µM.
For assay [18] the target is unchanged. The note with it: at 10 µM. The source holds these as a separate data set.
In assay [19] the target is Homeodomain-interacting protein kinase 2 (Homo sapiens) (UniProt Q9H2X6). The note with it: at 10 µM.
The target of assay [20] is Tyrosine-protein kinase HCK (Homo sapiens) (UniProt P08631). As to conditions: at 1 µM. The source holds these as a separate data set.

Structures are written as SMILES.

Sequence of Homeodomain-interacting protein kinase 2 (Homo sapiens) (Q9H2X6 whole entry, looked up): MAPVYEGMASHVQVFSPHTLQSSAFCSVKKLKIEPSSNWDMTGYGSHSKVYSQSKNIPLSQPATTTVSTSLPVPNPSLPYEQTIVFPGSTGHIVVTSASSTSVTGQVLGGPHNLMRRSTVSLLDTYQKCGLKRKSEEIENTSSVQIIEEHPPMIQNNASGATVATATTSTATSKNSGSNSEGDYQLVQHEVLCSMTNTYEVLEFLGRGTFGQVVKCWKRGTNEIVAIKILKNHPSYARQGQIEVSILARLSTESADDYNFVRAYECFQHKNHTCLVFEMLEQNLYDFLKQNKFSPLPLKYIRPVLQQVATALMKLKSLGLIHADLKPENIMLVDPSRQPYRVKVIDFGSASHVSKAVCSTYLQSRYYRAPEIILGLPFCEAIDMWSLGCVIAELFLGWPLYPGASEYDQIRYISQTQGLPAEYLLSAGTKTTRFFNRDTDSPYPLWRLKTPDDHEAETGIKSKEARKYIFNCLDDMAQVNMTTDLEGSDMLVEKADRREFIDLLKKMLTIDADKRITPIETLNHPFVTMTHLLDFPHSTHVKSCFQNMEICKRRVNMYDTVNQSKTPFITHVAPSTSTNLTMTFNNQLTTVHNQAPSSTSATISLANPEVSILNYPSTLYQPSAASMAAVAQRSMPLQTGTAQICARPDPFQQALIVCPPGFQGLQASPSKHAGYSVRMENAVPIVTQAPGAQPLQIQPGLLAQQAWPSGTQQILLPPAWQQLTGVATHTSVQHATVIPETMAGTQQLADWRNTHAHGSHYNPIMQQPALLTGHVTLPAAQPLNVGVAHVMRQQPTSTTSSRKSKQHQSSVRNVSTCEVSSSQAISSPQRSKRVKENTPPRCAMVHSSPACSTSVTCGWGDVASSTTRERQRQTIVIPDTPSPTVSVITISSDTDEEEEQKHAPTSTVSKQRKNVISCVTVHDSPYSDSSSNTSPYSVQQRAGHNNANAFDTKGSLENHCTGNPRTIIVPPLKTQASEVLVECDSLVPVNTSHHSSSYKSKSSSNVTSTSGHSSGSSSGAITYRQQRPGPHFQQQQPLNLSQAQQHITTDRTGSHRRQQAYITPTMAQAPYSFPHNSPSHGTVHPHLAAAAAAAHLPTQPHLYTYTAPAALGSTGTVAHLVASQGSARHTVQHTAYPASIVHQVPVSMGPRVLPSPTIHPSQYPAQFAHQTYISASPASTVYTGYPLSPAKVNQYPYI
Sequence of G protein-coupled receptor kinase 6 (Homo sapiens) (P43250 whole entry, looked up): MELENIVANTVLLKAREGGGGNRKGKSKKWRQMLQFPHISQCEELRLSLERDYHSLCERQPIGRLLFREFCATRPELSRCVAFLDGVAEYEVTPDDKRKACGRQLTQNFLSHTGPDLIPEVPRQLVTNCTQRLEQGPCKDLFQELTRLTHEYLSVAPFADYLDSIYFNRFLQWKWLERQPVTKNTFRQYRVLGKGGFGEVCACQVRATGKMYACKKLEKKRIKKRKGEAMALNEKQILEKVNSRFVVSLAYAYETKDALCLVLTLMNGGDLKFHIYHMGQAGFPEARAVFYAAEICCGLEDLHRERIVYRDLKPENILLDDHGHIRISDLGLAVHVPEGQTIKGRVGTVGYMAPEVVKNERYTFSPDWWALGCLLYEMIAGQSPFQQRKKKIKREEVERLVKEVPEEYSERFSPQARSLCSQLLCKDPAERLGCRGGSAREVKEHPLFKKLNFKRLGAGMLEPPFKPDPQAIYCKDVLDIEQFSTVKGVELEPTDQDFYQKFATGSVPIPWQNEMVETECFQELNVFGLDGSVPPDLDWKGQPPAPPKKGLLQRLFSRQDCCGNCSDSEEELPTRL
Sequence of Tyrosine-protein kinase HCK (Homo sapiens) (P08631 2-526 limits assumed): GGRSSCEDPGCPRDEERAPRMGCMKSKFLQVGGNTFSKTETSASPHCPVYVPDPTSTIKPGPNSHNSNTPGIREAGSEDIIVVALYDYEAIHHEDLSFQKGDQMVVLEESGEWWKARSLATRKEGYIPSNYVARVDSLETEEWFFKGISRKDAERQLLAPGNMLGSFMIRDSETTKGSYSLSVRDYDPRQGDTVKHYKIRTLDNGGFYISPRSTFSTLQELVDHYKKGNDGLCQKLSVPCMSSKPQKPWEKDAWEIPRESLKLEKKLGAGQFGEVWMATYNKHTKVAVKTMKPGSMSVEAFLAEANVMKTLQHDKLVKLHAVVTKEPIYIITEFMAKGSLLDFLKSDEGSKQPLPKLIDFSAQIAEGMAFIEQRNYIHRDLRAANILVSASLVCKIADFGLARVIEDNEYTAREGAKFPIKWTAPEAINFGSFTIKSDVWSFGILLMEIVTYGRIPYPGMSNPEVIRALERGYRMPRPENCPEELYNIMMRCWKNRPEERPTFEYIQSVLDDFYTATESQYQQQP
Sequence of Insulin-like growth factor 1 receptor (Homo sapiens) (P08069 31-736 limits assumed): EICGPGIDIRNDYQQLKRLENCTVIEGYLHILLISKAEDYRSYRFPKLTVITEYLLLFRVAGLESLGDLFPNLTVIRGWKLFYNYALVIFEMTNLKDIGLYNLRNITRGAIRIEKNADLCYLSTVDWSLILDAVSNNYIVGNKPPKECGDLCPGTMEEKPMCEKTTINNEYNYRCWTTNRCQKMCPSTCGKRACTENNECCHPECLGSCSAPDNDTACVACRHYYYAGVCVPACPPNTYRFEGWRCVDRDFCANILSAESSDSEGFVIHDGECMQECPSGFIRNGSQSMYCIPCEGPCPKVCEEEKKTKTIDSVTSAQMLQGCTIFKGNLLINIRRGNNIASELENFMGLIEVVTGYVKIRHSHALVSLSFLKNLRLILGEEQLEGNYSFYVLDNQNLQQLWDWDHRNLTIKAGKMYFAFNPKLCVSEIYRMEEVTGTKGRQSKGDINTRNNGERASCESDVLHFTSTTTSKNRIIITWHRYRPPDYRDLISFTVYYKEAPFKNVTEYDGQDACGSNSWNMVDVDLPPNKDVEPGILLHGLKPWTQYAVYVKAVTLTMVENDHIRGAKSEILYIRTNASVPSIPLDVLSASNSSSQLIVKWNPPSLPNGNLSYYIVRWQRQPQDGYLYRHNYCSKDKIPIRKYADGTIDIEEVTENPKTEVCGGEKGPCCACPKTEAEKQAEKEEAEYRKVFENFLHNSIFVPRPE
Sequence of Insulin-like growth factor 1 receptor (Homo sapiens) (P08069 741-1367 limits assumed): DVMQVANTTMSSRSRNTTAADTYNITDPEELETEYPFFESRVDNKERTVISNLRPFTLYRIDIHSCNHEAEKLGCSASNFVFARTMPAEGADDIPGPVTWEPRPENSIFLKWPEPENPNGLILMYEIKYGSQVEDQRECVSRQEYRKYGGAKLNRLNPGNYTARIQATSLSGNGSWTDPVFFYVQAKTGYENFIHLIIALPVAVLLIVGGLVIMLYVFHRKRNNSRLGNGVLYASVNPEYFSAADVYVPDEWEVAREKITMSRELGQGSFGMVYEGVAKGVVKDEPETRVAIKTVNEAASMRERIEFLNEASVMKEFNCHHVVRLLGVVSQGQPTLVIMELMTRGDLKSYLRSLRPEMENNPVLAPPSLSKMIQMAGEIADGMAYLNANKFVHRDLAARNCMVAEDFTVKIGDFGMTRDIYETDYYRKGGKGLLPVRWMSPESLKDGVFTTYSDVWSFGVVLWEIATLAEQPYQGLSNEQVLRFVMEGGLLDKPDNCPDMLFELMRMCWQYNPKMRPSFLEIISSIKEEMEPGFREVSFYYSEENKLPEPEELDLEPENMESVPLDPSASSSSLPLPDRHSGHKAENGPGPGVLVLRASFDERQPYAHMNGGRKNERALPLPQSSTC
Sequence of Homeodomain-interacting protein kinase 1 (Homo sapiens) (Q86Z02 whole entry, looked up): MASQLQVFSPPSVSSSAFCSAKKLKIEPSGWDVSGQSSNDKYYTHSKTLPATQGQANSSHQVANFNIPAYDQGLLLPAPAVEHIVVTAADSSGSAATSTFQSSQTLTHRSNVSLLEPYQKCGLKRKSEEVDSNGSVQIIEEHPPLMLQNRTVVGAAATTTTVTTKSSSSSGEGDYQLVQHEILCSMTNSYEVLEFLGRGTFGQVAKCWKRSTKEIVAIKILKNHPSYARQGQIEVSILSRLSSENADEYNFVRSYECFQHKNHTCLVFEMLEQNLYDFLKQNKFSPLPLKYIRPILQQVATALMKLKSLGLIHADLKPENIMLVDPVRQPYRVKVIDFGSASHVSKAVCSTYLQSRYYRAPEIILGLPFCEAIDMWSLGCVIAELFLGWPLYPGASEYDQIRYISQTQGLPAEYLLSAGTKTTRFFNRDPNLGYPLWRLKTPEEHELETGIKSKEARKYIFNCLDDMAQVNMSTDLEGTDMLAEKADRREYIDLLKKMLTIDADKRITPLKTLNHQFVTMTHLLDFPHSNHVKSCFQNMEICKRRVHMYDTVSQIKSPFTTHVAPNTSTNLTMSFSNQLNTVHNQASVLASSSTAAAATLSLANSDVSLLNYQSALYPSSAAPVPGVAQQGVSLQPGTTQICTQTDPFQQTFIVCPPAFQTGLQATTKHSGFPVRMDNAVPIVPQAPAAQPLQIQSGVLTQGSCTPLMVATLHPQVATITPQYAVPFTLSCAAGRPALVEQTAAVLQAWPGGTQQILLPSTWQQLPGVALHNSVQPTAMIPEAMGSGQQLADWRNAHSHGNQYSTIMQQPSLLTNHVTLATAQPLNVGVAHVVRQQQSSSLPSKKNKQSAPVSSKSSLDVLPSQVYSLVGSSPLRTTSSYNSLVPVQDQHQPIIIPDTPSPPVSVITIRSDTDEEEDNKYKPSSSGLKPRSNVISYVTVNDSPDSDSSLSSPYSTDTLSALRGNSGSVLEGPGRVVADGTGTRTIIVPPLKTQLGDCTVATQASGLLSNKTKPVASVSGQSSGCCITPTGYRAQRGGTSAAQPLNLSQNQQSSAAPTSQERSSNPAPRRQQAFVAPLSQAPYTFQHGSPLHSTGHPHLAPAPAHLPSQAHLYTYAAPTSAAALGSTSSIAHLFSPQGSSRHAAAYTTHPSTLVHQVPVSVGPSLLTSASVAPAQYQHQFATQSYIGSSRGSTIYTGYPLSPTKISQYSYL

For the compound `O=C1c2ccccc2-c2nc3nnnn3nc21`, the residual activity in [1] was 101%; in assay [2], 120%; in assay [3], 115%; in assay [4], 101%; in [5], 74%; in [6], 76%. The residual activity in assay [7] amounted to 129%.
Take `O=[N+]([O-])/C=C/c1ccc2c(c1)OCO2`: the residual activity in assay [8] worked out at 89%; in assay [9], 103%; in assay [10], 86%; in assay [1], 125%; in assay [2], 113%; in [4] it was 74%. The residual activity in assay [11] was 96%; in [12] it was 112%; in assay [13], 93%; in assay [14] it was 101%; in assay [15], 99%; in assay [16], 128%. In addition, the residual activity was 115% in assay [5]; 85% in assay [17]; 73% in assay [6]; 94% in [18]; 131% in [7].
On to `COc1cc2ncnc(Nc3ccc(OCc4ccccc4)cc3)c2cc1OC`, for which the residual activity in assay [8] stood at 97%; in assay [9] it was 105%; in assay [10], 99%; in assay [1], 100%; in assay [2] it was 160%; in assay [3], 104%. The residual activity was determined as 119% in [4]; 102% in [11]; 105% in assay [12]; 104% in [13]; 84% in assay [19]; 100% in assay [14]. The residual activity was determined as 96% in assay [15]; 77% in assay [16]; 45% in assay [5]; 35% in [17]; 19% in assay [6]; 90% in [20]. The figures for the residual activity in assay [18] and in assay [7] were 83% and 120%, respectively.
In the case of `COC(=O)[C@@]1(O)C[C@H]2O[C@]1(C)n1c3ccccc3c3c4c(c5c6ccccc6n2c5c31)C(=O)NC4`, the residual activity in assay [8] was determined as 5%; in [9], 4%; in assay [10] it was 4%; in [1], 14%; in assay [2], 3%; in [3], 29%. In addition, the residual activity in assay [4] was 10%; in assay [11], 78%; in assay [12], 15%; in [13], 22%; in [19], -1%; in [14], 54%. Also, the residual activity in assay [15] was -4%; in assay [16] it was 8%; in assay [5], 5%; in assay [17], 3%; in [6], 1%; in assay [20] it was 1%. For the same compound, the residual activity in [18] stood at 4%; in assay [7], 77%.
In the case of `O=c1[nH]c2ccccc2n1C1CCN(Cc2ccc(-c3nc4cc5[nH]cnc5cc4nc3-c3ccccc3)cc2)CC1`, the residual activity in assay [8] amounted to 94%; in assay [9] it was 110%; in assay [10], 94%; in assay [1], 112%; in assay [2], 123%; in assay [3], 108%. For the same compound, the residual activity in [4] amounted to 106%; in [11], 101%; in assay [12], 98%; in assay [13], 98%; in assay [19], 64%; in assay [14], 97%. Further, the residual activity in assay [15] worked out at 91%; in [16], 76%; in assay [5], 49%; in [17] it was 91%; in assay [6], 42%; in [20] it was 102%. Further, the figures for the residual activity in assay [18] and in [7] were 91% and 125%, respectively.
In the case of `c1cc(-c2cnn3cc(-c4ccc(OCCN5CCCCC5)cc4)cnc23)ccn1`, the residual activity is 100% in assay [1]; 76% in [2]; 85% in assay [11]; 34% in [12]; 62% in assay [13]; 14% in assay [19]. Also, the residual activity in assay [15] was determined as 45%; in [16] it was 38%; in assay [5] it was 4%; in [17], 64%; in assay [6] it was 18%; in assay [20] it was 32%. In assay [18], the residual activity was 4%.
Take `COc1ccc2c(c[n+](C)c3c4cc5c(cc4ccc23)OCO5)c1OC`: the residual activity was determined as 93% in assay [8]; 99% in [9]; 91% in assay [10]; 126% in assay [1]; 97% in assay [3]; 83% in assay [4]. The residual activity in assay [19] was found to be 86%; in assay [5], 69%; in assay [17], 92%; in assay [6], 60%; in assay [20], 95%; in assay [18] it was 92%. Moreover, the residual activity in [7] stood at 138%.
In the case of `COc1cc(OC)c(/C=C2\C(=O)Nc3ccccc32)c(OC)c1`, the residual activity in [8] was found to be 91%; in assay [9], 95%; in assay [10], 84%; in assay [1], 105%; in [2], 95%; in assay [3], 132%. The residual activity in [4] is 106%; in assay [11], 102%; in assay [12] it was 98%; in assay [13], 104%; in assay [19], 96%; in assay [14] it was 103%. Besides, the residual activity in assay [15] came to 98%; in assay [16], 70%; in [5], 61%; in [17], 89%; in assay [6], 69%; in [20] it was 93%. Besides, the residual activity in assay [7] is 93%.
